From PubChem BioAssay AID1863 (Southern Research Specialized Biocontainment Screening …, 2009)
Hit rate of the full screen: of about 300,000 compounds, about 480 (0.16%) were called active.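 How the source made its calls: active means inhibition over 29.93%, a cutoff 3 SD above the screen mean, later confirmed by dose response; inconclusive means inhibition over 29.93% but no dose response follow-up; inactive means inhibition at most 29.93% or unconfirmed.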 A selection follows. Potency and affinity values are given separately.

experiment: inhibitors of PhoP regulon expression, primary screen, Salmonella Typhimurium, GFP reporter (AID 1863);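 further: 0% = low Mg2+ inducing control and 100% = high Mg2+ repressing control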; details: S. Typhimurium PhoP-regulated promoter GFP reporter, 4 h; at 50 µM; hits give high values

inhibition, inactive:
COCCCNC(=O)CCCN1C(=O)c2cccnc2Sc2ccccc21 -9.37%
COc1ccc(N2CCN(c3nc4c(C)cccn4c(=O)c3/C=C(\C#N)C(N)=O)CC2)cc1 0.07%
COc1cc(Cl)ccc1OCc1cc(C(=O)N2CCC(N(C)C)C2)no1 (stereo unspecified) 4.49%
COCc1cc(CN2CCCC2)c(O)c2ncccc12 0.6%
O=C(Oc1c(CN2CCOCC2)cc(Cl)c2cccnc12)c1ccccc1Cl 13.4%
O=[N+]([O-])c1cccc2c(N3CCOCC3)ccnc12 -2.73%
O=[N+]([O-])c1cc(CN2CCN(c3ccccc3)CC2)c(O)c2ncccc12 14%
Oc1c(CN2CCCCC2)cc(Br)c2cccnc12 -2.58%
CN1CCN(Cc2cc(COCc3ccccc3)c3cccnc3c2O)CC1 21%
O=C(COC(=O)c1cc[n+]([O-])cc1)Nc1c(Cl)cccc1C(F)(F)F 0.58%
Cc1occc1-c1nnc(SCCNCCO)o1 -0.93%
CCn1ccnc1[C@@H]1C[C@H]2CN(Cc3cccc(Cl)c3)C(=O)[C@]23CCCN13 3.68%
CCN1C(=O)CSc2ccc(C(=O)NCc3ccc(OC)cc3)cc21 -1.69%
COc1ccc(S(=O)(=O)NN=C2CCCC2)cc1 1.9%
O=C(c1oc(=O)c2ccccc2c1-c1ccccc1)N1CCC(O)CC1 18.1%
CCOc1ccccc1N1CCN(CC(=O)Nc2ncc(C)s2)CC1 -2.9%
Oc1cccc(/C=N/N=C/c2cccc(O)c2O)c1O 16.2%
Oc1c(Br)cc(Br)cc1C=NCc1ccc(F)cc1 10.4%
Oc1cccc(C=NCc2ccccc2)c1 4.18%
O=C(Cc1ccccc1)N/N=C/c1cc(Br)cc(Br)c1O -8.98%
CCOc1ccccc1N(CC(=O)N/N=C(\C)c1cccc(Br)c1)S(C)(=O)=O -0.46%
CC(C)C[C@H](NC(=O)c1[nH]cnc1C(=O)N[C@H](C)c1ccccc1)C(=O)OC(C)(C)C -2.19%
CCCCCCCCOC(=O)C[N+](C)(C)C/C=C(/C)Cl 2.02%
CCCCCCCCCCCCOC(=O)C[N+](C)(C)C 0.96%
Cc1cc(C(=O)NCCN2CCOCC2)ccc1[N+](=O)[O-] -2.2%
Nc1nc(-c2ccccn2)nc(N)c1Cc1ccc(Cl)cc1Cl 3.01%
Cc1nc(N)c(Cc2ccccc2F)c(N)n1 2.15%
COc1ccc(C(=O)NCC(=O)N2CCN(c3ccccc3)CC2)cc1 -3.55%
COCc1c(C(=O)N/N=C/c2ccc(C)o2)nnn1-c1nonc1N 4.95%
COc1cccc(CC(=O)Nc2nc(-c3cccnc3)cs2)c1 -6.4%
Cc1ccc(N2C(=O)CC(NNc3nc4ccccc4s3)C2=O)cc1 (stereo unspecified) 7.17%
Cc1ccc(Nc2cc(C)nn2-c2nc(C)cc(C)n2)cc1 14.5%
Cc1cc(=O)[nH]c(-n2nc(C)cc2C)n1 -11.6%
Cc1ccc(S(=O)(=O)N2CCN(Cc3ccccc3)CC2)cc1 -4.43%
Cc1cc(C)c2ccc(NN)nc2c1O 0%
Cc1cc(C)c2ccc(C(=O)O)nc2c1O -7.66%
CCn1c(C)nnc1SCC(=O)Nc1ccc(N2CCOCC2)cc1 10%
O=C(COc1ccccc1[N+](=O)[O-])N1CCC(Cc2ccccc2)CC1 4.09%
Cc1nnc(N/N=C/c2c[nH]c3ccccc23)[nH]c1=O 7.38%
Cc1nnc(N/N=C/C(C)c2ccccc2)[nH]c1=O (stereo unspecified) -2.09%
S=C(Nc1ccccc1Cl)N(Cc1ccccc1)Cc1cccnc1 4.33%
O=C(CSc1ccc(-c2ccccn2)nn1)N1CCc2ccccc21 -3.41%
Cc1ccc(NC(=O)C[n+]2cc(-c3ccccc3)n3c2CCC3)cc1 -4.1%
Cc1ccc(-c2csc(NC(=O)C[n+]3cc(-c4ccccc4)n4c3CCC4)n2)cc1 -8.54%
Cc1ccc(NC(=O)C[n+]2cc(-c3ccc(C)cc3)n3c2CCC3)cc1 -9.5%
O=C(C[n+]1cc(-c2ccc(F)cc2)n2c1CCC2)Nc1nc(-c2ccc(F)cc2)cs1 20.4%
O=C(C[n+]1cc(-c2ccccc2)n2c1CCC2)Nc1nc(-c2ccc(F)cc2)cs1 11.3%
Cc1ccc(-c2c[n+](CC(=O)Nc3nc(-c4ccccc4)cs3)c3n2CCC3)cc1 -7.93%
O=C(c1cc2ccc([N+](=O)[O-])cc2oc1=O)N1CCOCC1 -3.48%
O=C(COc1ccc(S(=O)(=O)N2CCCCC2)cc1)Nc1ccccc1F -6.38%
O=C(c1ccc(N2CCN(C3CC(=O)N(Cc4cccs4)C3=O)CC2)cc1)c1cccnc1 (stereo unspecified) 4.02%
O=C(O)c1ccn2c(C(=O)c3ccccc3)c(-c3ccccc3)cc2c1 -13.9%
C[C@H]1COc2c(N3CCN(C)CC3)c(F)cc3c(=O)c(C(=O)O)cn1c23 -9.45%
CCOc1ccc(C(=O)Nc2ccc(N3CCN(C)CC3)cc2)cc1 -7.33%
C[C@H]1COc2c(C3(N)CC3)c(F)cc3c(=O)c(C(=O)O)cn1c23 -7.84%
CN1CCN(c2c(F)cc3c(=O)c(C(=O)O)cn(CCF)c3c2F)CC1 -2.24%
Cc1cc(C)c(NC(=O)c2cc(S(=O)(=O)N3CCOCC3)ccc2F)c(C)c1 -1.33%
CCOc1ccc(C(=O)Nc2ccc(S(=O)(=O)N3CCN(C)CC3)cc2)cc1 8.02%
CCn1cc(C(=O)NCC2CCCO2)c(=O)c2cc(F)c(N3CCN(C)CC3)cc21 (stereo unspecified) 0.68%
Cc1cc(C)n(CC(=O)N2c3ccccc3Sc3ccc(C(F)(F)F)cc32)n1 -5.1%
Cc1cc[n+](-c2[nH]c(=O)sc2/C=N/N=C(\[O-])CCn2c3ccccc3c3ccccc32)cc1 1.47%
